Compounds with a hit are over-represented: about 19% of the library has one in this group of screens.
HT1080NT lethal: kills 2HG-producing HT-1080-NT fibrosarcoma cells. HT-1080-NT fibrosarcoma viability, CellTiter-Glo ATP luminescence, 48 h. Potency, µM (titrated, usually from 46.1 µM), for inactives: top-dose activity, negative = less viability, most hits filed as cytotoxic. 1.6% of 360,000 active;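 also: NT is the 2HG producing partner of a matched IDH1 knockdown line; potency is read from the fitted curve at half-maximal effect; 0% = DMSO-treated cells and -100% = media-only wells without cells; nearly all actives have a fitted effect of over 55% in size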
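Viability of the 2HG-overproducing fibrosarcoma line after 48 hours of compound exposure at 37 degrees C was determined by luminescence with CellTiter-Glo, and concentration-effect curves were then fitted and categorized.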
IL1B secr inh: blocks inflammasome-driven IL-1 beta release; activity change, % at 57.5 µM; AID 743279; THP-1 LPS/ATP IL-1B secretion, AlphaLISA, 16 h; active compounds read low; 4.7% of 360,000 active; in the data active = activity change below about -50%; inconclusive = mostly about -30% to -49%
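THP-1 cells pretreated 1 hr with compounds (up to 57.5 uM final), then stimulated with LPS (250 ng/mL final) plus ATP (1.25 mM final); secreted IL-1B measured by AlphaLISA after 16 hr, decreased signal indicating inhibition.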
HT1080 IDH1KD tx: HT-1080 IDH1 knockdown cell toxicity (counter line) | 2% of 360,000 active | AID 686971 | HT-1080 IDH1 knockdown viability, ATP luminescence, 48 h | Potency, µM (doses to about 46.1 µM), without a hit: at the highest dose activity, negative = toxicity, most hits filed as cytotoxic;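 also: potency is read from the fitted curve at half-maximal effect; 0% = DMSO wells and -100% = cell-free medium wells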
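HT-1080-IDH1KD cells (IDH1 knocked down), 750/well in RPMI with 5% FBS, treated with compound 48 h at 37 degrees C. Viability by CellTiter-Glo luminescence, normalised to DMSO and no-cell wells; concentration-response curves classed.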
TDP1 cell noCPT: qHTS for Inhibitors of human tyrosyl-DNA phosphodiesterase 1 (TDP1): qHTS in cells in absence of CPT; DT40 Tdp1-/- hTDP1 cells, no CPT, ATP luminescence, 48 h; Potency, µM (titrated, usually from 46.2 µM), without a hit: at the highest dose activity change, negative = growth inhibition, usual class: inhibitors; 15% of 420,000 active; also: potency is read from the fitted curve at half-maximal effect; nearly all actives have a fitted effect of over 55% in size
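Compound effects on proliferation are scored in DT40 Tdp1-/-;hTDP1 cells in the absence of CPT. ATP levels (CellTiter-Glo luminescence) are recorded after a ≥48 hr, 37 °C incubation.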
DT40 TDP1 CPT: growth inhibition of DT40 Tdp1-/-;hTDP1 cells with camptothecin (screen for TDP1 inhibitors). chicken DT40 Tdp1-/-;hTDP1 cells + 20 nM CPT, ATP luminescence, 48 h. Potency, µM (series often up to 46.2 µM), without a hit: at the top dose activity change, negative = growth inhibition, hits mostly inhibitors. 12% of 420,000 active; also: potency is read from the fitted curve at half-maximal effect; nearly all actives have a fitted effect of over 55% in size
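Chicken DT40 Tdp1-/- cells complemented with human TDP1, 400 cells/well, exposed to compounds plus 20 nM camptothecin for at least 48 h at 37 C; viability read as ATP content by CellTiter-Glo luminescence.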
ELG1 repair inh: blocks ELG1-dependent DNA repair in HEK293T cells; HEK293T ELG1-luciferase reporter, luminescence, 16 h; DNA damage induced by 5-fluorouridine; Potency, µM (highest dose often 46.1 µM), without a hit: top-dose activity change, negative = inhibition, usual class: inhibitors; 2.3% of 330,000 active; also: potency is read from the fitted curve at half-maximal effect; nearly all actives have a fitted effect of over 55% in size
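Overnight (16 hr) co-exposure of 2,000 cells/well to 5-fluorouridine and compound at 37 °C preceded detection. Luciferase was quantified via ONE-Glo luminescence; loss of signal denotes inhibition.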
Active calls of the source: *; ? = inconclusive; · = no result shown; [ ] = dose if it differs, or a comment. Unless noted, calls follow the shape of the dose curve; as a rule, active = well fitted curve in the direction sought with a large enough effect; inconclusive = small, poorly fitted or top-dose-only effect, or another doubt; inactive = no such curve, though single readings can be large; an effect the other way counts as inactive or inconclusive. Unless noted, % is scaled to controls: 0 for no effect and ±100 for the full control effect.

SMILES	HT1080NT lethal	IL1B secr inh	HT1080 IDH1KD tx	TDP1 cell noCPT	DT40 TDP1 CPT	ELG1 repair inh
COc1cccc(-c2ccc3ncnc(NCCc4c[nH]c5ccc(OC)cc45)c3c2)c1	·	·	·	20.6µM*	23.1µM*	·
O=C1CCc2cc(S(=O)(=O)N3CCCCC3)cc3c2N1CCC3	14.5%	43.4	-2.2%	-9.2%	16.2%	?
O=C(O)COCC(=O)N1CCN(c2cc(C(F)(F)F)nc3ccccc23)CC1	15.7%	-7.9	13.3%	15.9%	4.9%	4.1%
COc1ccc(C(=O)c2c(C(F)(F)F)oc3c2C(=O)c2ccccc2C3=O)cc1	7.31µM*	?	6.51µM*	7.31µM*	4.61µM*	10.3µM*
COC(=O)c1ccccc1-c1ccc(/C=N/NC(=O)c2cc3ccccc3o2)o1	-2.1%	-13.2	-2.4%	14.6µM*	?	?
NC1=NC(=O)/C(=C/c2ccccc2OCC(=O)Nc2ccc(F)cc2)S1	1.0%	13.7	2.1%	5.9%	-9.0%	12.8%
COc1ccc(C2CC(=O)c3cc(-c4nc(-c5cccc(Cl)c5)cs4)c(=O)[nH]c3C2)cc1OC (stereo unspecified)	·	·	·	9.2µM*	?	·
CN(C)CCNc1nc2sc3c(c2c(=O)n1Cc1ccccc1)CCCCC3	-3.8%	-95.7*	-16.8%	?	?	5.0%
O=C(CSc1nc2ncccc2o1)Nc1ccc(Cl)cc1F	·	·	·	?	-5.9%	·
CC(NC(=O)c1ccco1)C(=O)N1CCN(c2cccc(C(F)(F)F)c2)CC1 (stereo unspecified)	-9.6%[9.24 µM]	0.0	-2.5%	10.3µM*	13µM*	-10.2%
COc1ccc(NC(=O)c2sc3nc(-c4cc5ccc(OC)cc5oc4=O)[nH]c(=O)c3c2C)cc1	·	·	·	-14.1%	-11.6%	·
CC1Cc2ccccc2N1C(=O)CN1CCN(Cc2ccccc2)CC1 (stereo unspecified)	5.5%	-15.3	12.2%	15.7%	7.1%	-9.2%
Cc1ccc(S(=O)(=O)N2CCCCC2)cc1NC(=O)CNC(C)c1ccc(Cl)c(Cl)c1 (stereo unspecified)	?	-62.9*	-18.4%	13µM*	14.6µM*	-26.7%
COc1cc(C2Nc3cccc4cccc(c34)N2)ccc1O	-16.1%	-82.8*	-16.8%	?	?	-8.6%
CC(/C=N\Nc1nnc2c(n1)[nH]c1c(C)cccc12)=C\c1ccco1	-12.9%	64.8	?	10.3µM*	9.2µM*	?
CS(=O)(=O)c1ccccc1-c1nnc(NC(=O)Cc2ccccc2)o1	-16.6%	-50.2*	1.2%	-1.4%	-13.4%	-7.3%
CC(CCOS(N)(=O)=O)c1ccccc1 (stereo unspecified)	-2.9%	12.2	-3.5%	-20.7%	3.0%	-0.7%
COc1cc2sc3ccc(C#Cc4ccccn4)cc3c(=O)c2cc1OC	?	-7.0	-0.6%	?	-88.9%	·
Cc1ccc(C)c(Nc2nc(-c3ccncc3)nc3ccccc23)c1	-15.2%	12.8	-4.4%	?	-28.1%	?
COc1ccccc1C/C(N)=N/OC(=O)c1ccco1	-2.0%	-7.9	-5.6%	-2.2%	20.6µM*	12.0%
O=C(NCc1ccccc1)c1ccc(C(=O)N(C2CCCCC2)C2CCCCC2)cc1	0.7%	?	-18.7%	?	23.1µM*	?
CC1CCN(CCCNC(=O)c2cc3c(Cl)nc4ccccc4c3s2)CC1	?	-69.8*	-1.8%	?	?	?
COc1ccc(NC(=O)Cn2nnc(C(=O)NCCc3ccccc3)c2N)cc1	?	22.2	?	2.5%	?	14.5%
COC(=O)c1ccc(NC(=O)c2cc3cc4ccc(OC)c(Cl)c4nc3s2)cc1	·	·	·	-8.6%	-19.8%	·
N#Cc1ccc(Nc2nc(NCc3ccccc3)nc3ccsc23)cc1	?	-5.9	-27.9%	1.84µM*	6.51µM*	·
SMILES	HT1080NT lethal	IL1B secr inh	HT1080 IDH1KD tx	TDP1 cell noCPT	DT40 TDP1 CPT	ELG1 repair inh
COc1ccc(N2C3=C(C(=O)CC(C)(C)C3)C(c3ccccc3OC)C3=C2CC(C)(C)CC3=O)cc1	-6.8%	-85.5*	-11.3%	16.4µM*	?	?
Cc1cccc(CCn2c(=O)c3ccccc3n(Cc3cccc(F)c3)c2=O)c1	·	·	·	23.1µM*	18.4µM*	·
COc1ccc(CCNC(=O)c2ccc([N+](=O)[O-])cc2Cl)cc1OC	-6.9%	21.9	5.8%	-1.0%	20.5%	·
CCc1ccccc1NC(=O)C1CCN(S(=O)(=O)c2ccc3[nH]c(=O)ccc3c2)CC1	·	·	·	8.9%	5.3%	·
Cc1nn(CC(C)C)c2sc(C(=O)NC3CC(C)(C)NC(C)(C)C3)cc12	-10.1%	-11.8	-13.4%	?	?	2.7%
O=C1CC(c2ccccc2)Cc2nc(N3CCc4ccccc4C3)ncc21 (stereo unspecified)	-7.0%	7.8	-2.1%	?	?	-12.0%
C=CC[C@@H](CC(=O)N[C@@H](CO)Cc1ccccc1)C(=O)N[C@@H](COC(=O)[C@H](CC=C)CC(=O)OC(C)(C)C)Cc1c[nH]c2ccccc12	-18.9%	-19.0	-22.4%	20.6µM*	?	?
O=C1c2ccccc2-c2c1c1ccccc1c(=O)n2CCO	-3.2%	·	?	7.31µM*	6.51µM*	·
O=C(Nc1ccc(Cl)cn1)c1ccccc1[N+](=O)[O-]	?	16.9	18.4µM*	?	?	-4.4%
Cc1ccc(Cl)cc1N1CCN(C(=O)c2noc(C(C)C)c2[N+](=O)[O-])CC1	?	-80.9*	?	?	23.1µM*	-1.0%

Compound activity deposited in PubChem by National Center for Advancing Translational Sciences (NCATS).
